Experimental data taken from PubChem BioAssay (NCATS).
Results filed as inconclusive are left out. Calls of active or inactive are those of the source. The call rests on the fitted dose curve; in most records, active means well fitted cell-killing curve with a large enough effect; inconclusive means small, poorly fitted or top-dose-only effect, or effect the other way; inactive means flat fitted curve, though single readings scatter.

How the values were obtained:
Assay in all cases: Primary qHTS to identify gynecologic anti-cancer compounds using libraries of approved drugs and bioactive compounds (AID 1345084); further: nearly all actives have a fitted effect of over 55% in size
C33A = conditions: Gynecologic cancer cell panel viability, ATPlite luminescence, 48 h; series mostly up to 57.5 µM
In short: (§1)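 ATP-based viability (ATPlite), 1,000 cells/well, 16 h pre-incubation, 48 h compound at 37 C, 5% CO2, 15 min RT before read.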

CASKI = conditions: Gynecologic cancer cell panel viability, ATPlite luminescence, 48 h; series mostly up to 57.5 µM
In short: as §1

Es-2 = conditions: Gynecologic cancer cell panel viability, ATPlite luminescence, 48 h; series mostly up to 57.5 µM
In short: as §1

HeLa = conditions: Gynecologic cancer cell panel viability, ATPlite luminescence, 48 h; series mostly up to 57.5 µM
In short: as §1

Hek293T = conditions: Gynecologic cancer cell panel viability, ATPlite luminescence, 48 h, control line for the selectivity index; series mostly up to 57.5 µM
In short: as §1

JEG-3 = conditions: Gynecologic cancer cell panel viability, ATPlite luminescence, 48 h; series mostly up to 57.5 µM
In short: as §1

OV90 = conditions: Gynecologic cancer cell panel viability, ATPlite luminescence, 48 h; series mostly up to 57.5 µM
In short: as §1

PA-1 = conditions: Gynecologic cancer cell panel viability, ATPlite luminescence, 48 h; series mostly up to 57.5 µM
In short: as §1

SKOV3 = conditions: Gynecologic cancer cell panel viability, ATPlite luminescence, 48 h; series mostly up to 57.5 µM
In short: as §1

Tov-21-G = conditions: Gynecologic cancer cell panel viability, ATPlite luminescence, 48 h; series mostly up to 57.5 µM
In short: as §1

Tov112D = conditions: Gynecologic cancer cell panel viability, ATPlite luminescence, 48 h; series mostly up to 57.5 µM
In short: as §1

CAOV3 = conditions: Gynecologic cancer cell panel viability, ATPlite luminescence, 48 h; series mostly up to 57.5 µM
In short: as §1
On the % scale 0 is the no-effect control and ±100 the full control effect; potency means the concentration at half of the fitted maximal effect.

COc1cc(/C=C/C(=O)O[C@H]2C[C@@H]3C(C(=O)O)=CO[C@@H](O[C@@H]4O[C@H](CO)[C@@H](O)[C@H](O)[C@H]4O)[C@@H]3[C@H]2C)ccc1O
inactive: Potency (C33A) | outcome (CASKI) | Potency (Es-2) | Potency (HeLa) | Potency (Hek293T) | Potency (JEG-3) | Potency (OV90) | Potency (PA-1) | Potency (SKOV3) | Potency (Tov-21-G) | Potency (Tov112D)

CC(=O)OC/C(=C/C(=O)O)CC[C@@H]1C(CO)=CC[C@@H]2C(C)(C)CCC[C@@]12C
inactive: Potency (C33A) | outcome (CASKI) | Potency (Es-2) | Potency (HeLa) | Potency (Hek293T) | Potency (JEG-3) | Potency (OV90) | Potency (PA-1) | Potency (SKOV3) | Potency (Tov-21-G) | Potency (Tov112D)

C/C(=C\C(=O)C(C)C1CCC2C3=C(CCC21C)C1(C)CCC(=O)C(C)(C)C1(O)CC3)C(C)(C)O (configuration not stated)
inactive: Potency (C33A) | outcome (CASKI) | Potency (Es-2) | Potency (HeLa) | Potency (Hek293T) | Potency (JEG-3) | Potency (OV90) | Potency (PA-1) | Potency (Tov-21-G) | Potency (Tov112D)

C/C(=C\CCC(C)(C)O)CCO[C@@H]1O[C@H](CO[C@@H]2O[C@@H](C)[C@H](O)[C@@H](O)[C@H]2O)[C@@H](O)[C@H](O)[C@H]1O
inactive: Potency (CAOV3) | outcome (CASKI) | Potency (Es-2) | Potency (HeLa) | Potency (Hek293T) | Potency (JEG-3) | Potency (OV90) | Potency (PA-1) | Potency (Tov-21-G) | Potency (Tov112D)

COc1ccc(-c2ccn(CC[C@](C)(C(=O)NO)S(C)(=O)=O)c(=O)c2)c(F)c1
active: Potency (CAOV3) 22.4 µM | Potency (Es-2) 14.1 µM | Potency (JEG-3) 20 µM | Potency (OV90) 15.8 µM | Potency (Tov-21-G) 25.1 µM

O=C(N[C@@H]1CC[C@@H](c2cccc(F)c2F)CN(CC(F)(F)F)C1=O)N1CCC(n2c(=O)[nH]c3ncccc32)CC1
inactive: Potency (C33A) | outcome (CASKI) | Potency (Es-2) | Potency (HeLa) | Potency (Hek293T) | Potency (JEG-3) | Potency (OV90) | Potency (PA-1) | Potency (SKOV3) | Potency (Tov-21-G) | Potency (Tov112D)

O=C(Nc1ccn(Cc2c(F)cccc2C(F)(F)F)n1)c1c(F)cccc1F
inactive: activity change, negative = cytotoxicity (C33A) 3.35% [at 11.6 µM] | activity change, negative = cytotoxicity (CASKI) 7.64% [at 11.6 µM] | activity change, negative = cytotoxicity (Es-2) 0.101% [at 11.6 µM] | activity change, negative = cytotoxicity (HeLa) 13% [at 11.6 µM] | activity change, negative = cytotoxicity (Hek293T) -2.96% [at 11.6 µM] | activity change, negative = cytotoxicity (JEG-3) 9.68% [at 11.6 µM] | activity change, negative = cytotoxicity (OV90) 0.656% [at 11.6 µM] | activity change, negative = cytotoxicity (PA-1) 10.8% [at 11.6 µM] | activity change, negative = cytotoxicity (SKOV3) 9.68% [at 11.6 µM] | activity change, negative = cytotoxicity (Tov-21-G) 10.6% [at 11.6 µM] | activity change, negative = cytotoxicity (Tov112D) 3.93% [at 11.6 µM]

COc1c(O[C@@H]2O[C@H](CO)[C@@H](O)[C@H](O)[C@H]2O)c(CCC(=O)O)cc2ccoc12
inactive: Potency (CAOV3) | outcome (CASKI) | Potency (Es-2) | Potency (HeLa) | Potency (Hek293T) | Potency (OV90) | Potency (PA-1) | Potency (Tov-21-G) | Potency (Tov112D)

CC(C)C1CCC(CO)=CC1/C=C(\CO)C(=O)OCC1(O)CCC(C(C)C)C2C=C(C(=O)O)COC(=O)C21 (configuration not stated)
inactive: Potency (C33A) | outcome (CASKI) | Potency (Es-2) | Potency (HeLa) | Potency (Hek293T) | Potency (JEG-3) | Potency (OV90) | Potency (PA-1) | Potency (SKOV3) | Potency (Tov-21-G) | Potency (Tov112D)

CC(C)CC(=O)NCCn1cc(C(=O)O)c(=O)cc1C(O)c1ccccc1 (configuration not stated)
inactive: Potency (C33A) | outcome (CASKI) | Potency (Es-2) | Potency (HeLa) | Potency (Hek293T) | Potency (JEG-3) | Potency (OV90) | Potency (PA-1) | Potency (SKOV3) | Potency (Tov-21-G) | Potency (Tov112D)

COC(=O)[C@H](Cc1ccc([N+](=O)[O-])cc1)NC(=O)c1cccc2ccccc12
inactive: Potency (C33A) | outcome (CASKI) | Potency (Es-2) | Potency (HeLa) | Potency (Hek293T) | Potency (JEG-3) | Potency (OV90) | Potency (PA-1) | Potency (Tov-21-G) | Potency (Tov112D)

Cc1nnc(-c2ccc3occ(-c4ccc(S(C)=O)cc4)c3c2)o1 (configuration not stated)
inactive: outcome (CASKI) | Potency (HeLa) | Potency (Hek293T) | Potency (JEG-3) | Potency (SKOV3) | Potency (Tov-21-G) | Potency (Tov112D)

CCCC(C(=O)O)c1c(C)nc2ccc(Cl)cc2c1-c1ccccc1 (configuration not stated)
inactive: Potency (C33A) | outcome (CASKI) | Potency (Es-2) | Potency (HeLa) | Potency (Hek293T) | Potency (JEG-3) | Potency (OV90) | Potency (PA-1) | Potency (Tov-21-G) | Potency (Tov112D)

CC1=C2CC(=O)C(C)CC/C=C(\C)CC2OC1=O (configuration not stated)
inactive: Potency (CAOV3) | outcome (CASKI) | Potency (Es-2) | Potency (HeLa) | Potency (Hek293T) | Potency (JEG-3) | Potency (OV90) | Potency (PA-1) | Potency (SKOV3) | Potency (Tov-21-G) | Potency (Tov112D)

CC1=CC(=O)C2C(C)(C)CCC[C@]2(C)[C@H]1CC[C@H](C)CC(=O)O (some centres not stated)
inactive: Potency (C33A) | outcome (CASKI) | Potency (Es-2) | Potency (HeLa) | Potency (Hek293T) | Potency (JEG-3) | Potency (OV90) | Potency (PA-1) | Potency (SKOV3) | Potency (Tov-21-G) | Potency (Tov112D)

O=C(Nc1ccc(N2CCC(C(=O)N3CCOCC3)CC2)cc1)c1cnc(Oc2ccccc2)nc1
inactive: Potency (C33A) | outcome (CASKI) | Potency (Es-2) | Potency (HeLa) | Potency (Hek293T) | Potency (JEG-3) | Potency (OV90) | Potency (PA-1) | Potency (SKOV3) | Potency (Tov-21-G) | Potency (Tov112D)

CC(CNS(=O)(=O)C(C)C)c1ccc(-c2ccc(C#N)cc2)cc1 (configuration not stated)
inactive: Potency (CAOV3) | Potency (HeLa) | Potency (PA-1) | Potency (Tov-21-G)
active: Potency (OV90) 10 µM | Potency (SKOV3) 8.91 µM

C=C(CCO)C(=O)OCC1OCC(OC(=O)C(=C)CCO[C@@H]2O[C@H](COC(=O)C(=C)CCO[C@@H]3O[C@H](CO)[C@@H](O)[C@H](O)[C@H]3O)[C@@H](O)[C@H](O)[C@H]2O)C(O)C1O (some centres not stated)
inactive: Potency (C33A) | outcome (CASKI) | Potency (Es-2) | Potency (HeLa) | Potency (Hek293T) | Potency (JEG-3) | Potency (OV90) | Potency (PA-1) | Potency (Tov-21-G) | Potency (Tov112D)

CC1(C)OC(=O)CC(O)C2(C)C1CC(=O)C1(C)C2C(O)CC2(C)C(c3ccoc3)OC(=O)C3OC321 (configuration not stated)
inactive: Potency (C33A) | outcome (CASKI) | Potency (Es-2) | Potency (HeLa) | Potency (Hek293T) | Potency (JEG-3) | Potency (OV90) | Potency (PA-1) | Potency (SKOV3) | Potency (Tov-21-G) | Potency (Tov112D)

O=C(O)c1ccnc(-c2cc(C(=O)NCCc3ccccc3)ccn2)c1
inactive: Potency (CAOV3) | outcome (CASKI) | Potency (Es-2) | Potency (HeLa) | Potency (Hek293T) | Potency (JEG-3) | Potency (OV90) | Potency (PA-1) | Potency (SKOV3) | Potency (Tov-21-G) | Potency (Tov112D)

CCC(C)C(=O)O[C@H]1C[C@](C)(O)[C@]23OC(C)(C)[C@H](C[C@H](OC(=O)c4ccccc4)[C@]2(COC(C)=O)[C@H]1OC(=O)C(C)CC)[C@H]3OC(C)=O (some centres not stated)
inactive: Potency (C33A) | outcome (CASKI) | Potency (Es-2) | Potency (HeLa) | Potency (Hek293T) | Potency (JEG-3) | Potency (OV90) | Potency (PA-1) | Potency (SKOV3) | Potency (Tov-21-G) | Potency (Tov112D)

COC(=O)C1=CO[C@@H](O[C@@H]2O[C@H](CO)[C@@H](O)[C@H](O)[C@H]2O)C2C1CC(O)C2C (some centres not stated)
inactive: Potency (C33A) | outcome (CASKI) | Potency (Es-2) | Potency (HeLa) | Potency (Hek293T) | Potency (JEG-3) | Potency (OV90) | Potency (PA-1) | Potency (SKOV3) | Potency (Tov-21-G) | Potency (Tov112D)

CC(C)c1ccc2c(c1)C(O)CC1C(C)(CO)CCCC21C (configuration not stated)
inactive: Potency (C33A) | outcome (CASKI) | Potency (Es-2) | Potency (HeLa) | Potency (Hek293T) | Potency (JEG-3) | Potency (OV90) | Potency (PA-1) | Potency (Tov-21-G) | Potency (Tov112D)

Cc1ccc([C@@H]2CC=C(C(=O)O)[C@H](c3ccc(C(C)(C)C)cc3)N2S(=O)(=O)c2ccc(C)cc2)cc1
inactive: Potency (C33A) | outcome (CASKI) | Potency (Es-2) | Potency (HeLa) | Potency (Hek293T) | Potency (JEG-3) | Potency (OV90) | Potency (PA-1) | Potency (SKOV3) | Potency (Tov-21-G) | Potency (Tov112D)

CCNC(=O)C1CC(F)(c2ccc(CN3CCCC3)c(F)c2)C1 (configuration not stated)
inactive: Potency (C33A) | outcome (CASKI) | Potency (Es-2) | Potency (HeLa) | Potency (Hek293T) | Potency (JEG-3) | Potency (OV90) | Potency (PA-1) | Potency (SKOV3) | Potency (Tov-21-G) | Potency (Tov112D)

CC(C)=CCC[C@](C)(O[C@@H]1O[C@H](CO[C@@H]2O[C@@H](CO)[C@H](O)[C@H]2O)[C@@H](O)[C@H](O)[C@H]1O)[C@H]1CC[C@]2(C)[C@@H]1[C@H](O)C[C@@H]1[C@@]3(C)CC[C@H](O[C@@H]4O[C@H](CO)[C@@H](O)[C@H](O)[C@H]4O[C@@H]4O[C@H](CO)[C@@H](O)[C@H](O)[C@H]4O)C(C)(C)[C@@H]3CC[C@]12C
inactive: Potency (C33A) | outcome (CASKI) | Potency (Es-2) | Potency (HeLa) | Potency (Hek293T) | Potency (JEG-3) | Potency (OV90) | Potency (SKOV3) | Potency (Tov-21-G) | Potency (Tov112D)
